Among the data in PubChem BioAssay (Tox21) are Potency values, retold here.

Inconclusive results are not listed. Some structures have more than one record in an assay (separate samples or runs), and their calls can disagree. The source made the active and inactive calls. Calls follow the shape of the dose curve; as a rule, active = well fitted cell-killing curve with a large enough effect in the repeat runs; inconclusive = weak or mixed curves; inactive = flat fitted curve, though single readings scatter.
Potency is read from the fitted curve at half-maximal effect.

This assay in a line: qHTS RealTime-Glo MT Cell Viability Assay in HepG2 cells - 24 hour (AID 1224867). Also: nearly all actives have a fitted effect of over 50% in size. The note with it: RealTime-Glo luminescence; series mostly up to 76.8 µM. Summed up:
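Viability was tracked continuously by NanoLuc luminescence from prosubstrate reduced by living HepG2 cells, at successive time points over 40 h of compound exposure. Cells with reagent were preincubated 5 h at 37 °C before compound addition.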
(In qHTS, concentration-response curves come from the screen itself.)
Take `C[n+]1ccn(Cc2ccccc2)c1`: the Potency entry was “inactive”.

On to `CCCCCCCCCCCCCCCC[N+](C)(C)CCN(Cc1ccc(OC)cc1)c1ncccn1`, for which the Potency is 6.74 µM (active).

As for `CCCCN1C(=O)[C@@H]([C@H](O)C2CCCCC2)NC(=O)C12CCN(Cc1ccc(Oc3ccc(C(=O)O)cc3)cc1)CC2`, the Potency entry was “inactive”.

For `Cc1[nH]cnc1C[C@H]1CCc2c(C)c3ccccc3n2C1=O`, the Potency is 38 µM (active).

For the compound `COc1cc(-c2nc(NC(=O)c3cc4cc(C)cc(C)c4n3CC(=O)O)sc2CCC2CCCCC2)c(OC)cc1Cl`, the Potency is 40 µM (active).

As to `Oc1ccc(N=Nc2ccccc2)cc1`, the Potency result was “inactive”.

Regarding `NC(=O)C1(N2CCCCC2)CCN(CCCN2c3ccccc3CCc3ccc(Cl)cc32)CC1`, the Potency is 23.9 µM (active).

As for `CCCCc1oc2ccc(NS(C)(=O)=O)cc2c1C(=O)c1ccc(OCCCN(CCCC)CCCC)cc1`, the Potency was 9.52 µM (active).

Regarding `Clc1ccccc1C(c1ccccc1)(c1ccccc1)n1ccnc1`, the Potency is 21.9 µM (active) and inactive.

As to `OCCN1CCN(CC/C=C2/c3ccccc3Sc3ccc(C(F)(F)F)cc32)CC1`, the Potency was 21.3 µM (active).

For `CCN(CC)CCCC(C)Nc1c2ccc(Cl)cc2nc2ccc(OC)cc12` (configuration not stated), the Potency was 6.74 µM (active).

As to `Nc1ccccc1O`, the Potency result was “inactive”.

For the compound `Nc1ccc2c3c(cccc13)-c1ccccc1-2`, the Potency result is “inactive”.

In the case of `OCCN(CCO)c1nc(N2CCCCC2)c2nc(N(CCO)CCO)nc(N3CCCCC3)c2n1`, the Potency result was “inactive”.

Regarding `CC(C)(C)C1CCC(CC2=C(O)c3ccccc3C(=O)C2=O)CC1` (configuration not stated), the Potency result was “inactive”.

In the case of `ON=C1CCCC1`, the Potency result was “inactive”.

With `C[C@@H](NCCCc1cccc(C(F)(F)F)c1)c1cccc2ccccc12`, the Potency is 16.9 µM (active).
